Screening results: PubChem BioAssay, The Scripps Research Institute Molecular Screening Center
Compounds with a hit are over-represented: about 4.1% of the library has one in this group of screens.
DAX1 inh-1 = DAX1 (NR0B1) inhibitors, primary screen, cell-based, HEK293, Gal4-DAX1, luciferase luminescence; Nuclear receptor subfamily 0 group B member 1 (Homo sapiens), P51843; HEK293 Gal4-DAX1 luciferase reporter; inhibition, % at 6.75 µM; 0.99% of 340,000 active; AID 504766, 2011;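 active = inhibition above the mean over all tested compounds plus 3 SD, cut at about 4.2% in these data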;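 also: 0% = DAX1-transfected cells with DMSO and 100% = empty-vector control cells with DMSO; inhibition shows as a rise in luminescence from relieved DAX1 repression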
Target sequence (P51843 207-470 limits assumed): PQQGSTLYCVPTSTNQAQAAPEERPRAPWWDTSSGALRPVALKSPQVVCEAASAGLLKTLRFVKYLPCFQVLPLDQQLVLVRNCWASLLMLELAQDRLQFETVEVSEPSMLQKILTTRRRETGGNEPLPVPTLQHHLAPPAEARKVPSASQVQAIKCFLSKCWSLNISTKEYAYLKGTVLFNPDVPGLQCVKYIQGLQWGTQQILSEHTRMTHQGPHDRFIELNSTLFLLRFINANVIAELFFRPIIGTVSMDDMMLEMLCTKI
ssDAF-12 act = S. stercoralis DAF-12 nuclear receptor activators, primary screen, cell-based, luminescence, HEK293, GRIP1 co-expression, lit1-tk-luc | HEK293 ssDAF-12/GRIP1 lit1-tk-luc reporter; % of 3 µM dafachronic acid response | activation, % at 6.8 µM | 1% of 370,000 active;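 active = activation above the mean over all tested compounds plus 3 SD, cut at about 0.9% in these data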;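 also: 0% = DMSO-only wells and 100% = 3 µM delta7-dafachronic acid wells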
hgDAF12 agonist = H. glycines DAF-12 receptor agonists, primary screen, cell-based, luminescence, HEK293, GAL4 fusion, UAS-luciferase | HEK293 GAL4-hgDAF12 UAS-luciferase reporter, agonist luminescence; normalized to butyrate control | activation, % at 6.8 µM | 1.8% of 370,000 active;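 active = activation above a cutoff set at the mean of all screened compounds plus 3 SD, cut at about 10% in these data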;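 also: 0% = DMSO wells and 100% = sodium butyrate wells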
DAX1 inh-2 = DAX1 (NR0B1) inhibitors on StAR promoter, primary screen, cell-based, luminescence, SF-1 (NR5A1), full-length DAX-1 | HEK293T StAR-luciferase reporter, SF-1/DAX-1 repression relief | inhibition, % at 6.8 µM | 1.1% of 370,000 active | AID 652010, 2013;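 active = inhibition above the mean over all tested compounds plus 3 SD, cut at about 3.6% in these data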;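 also: 0% = DAX-1 cells with DMSO and 100% = cells lacking DAX-1 with DMSO; higher inhibition means more luminescence from relief of DAX-1 repression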
hcDAF12 agonist = H. contortus DAF-12 nuclear receptor activators, primary screen, cell-based, luminescence, HEK293, lit1-tk-luc reporter | HEK293 hcDAF-12 lit1-tk-luc reporter; 0% DMSO, 100% Δ7-dafachronic acid | activation, % at 6.8 µM | 1.4% of 370,000 active | AID 652067, 2013;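 active = activation above the mean of all tested compounds plus 3 SD, cut at about 5.5% in these data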;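 also: 100% = response to 3 µM Δ7-dafachronic acid high control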
LXR ag = LXR agonists, Gal4 luciferase reporter, confirmation, counter-screen for hcDAF-12 agonist project, cell-based, luminescence, HEK293, H. contortus campaign. activation, % at 6.8 µM. shares compounds with hcDAF12 agonist. 3,400 tested, under 10 active. HEK293 Gal4-LXR tk-luc reporter, 24 h; normalized: DMSO 0%, positive control 100%;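 active = mean percent activation of the reporter above a cutoff set as the average over tested compounds plus their standard deviation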
hcDAF12 ag = H. contortus DAF-12 receptor agonists, confirmation, cell-based, luminescence, HEK293, lit1-tk-luc, triplicate; activation, % at 6.8 µM; HEK293 hcDAF-12 lit1-tk-luc reporter; % of Δ7-dafachronic acid response; AID 743032, 2013; shares compounds with hcDAF12 agonist; 61% of 3,400 active;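 active = mean activation across triplicate tests above the threshold derived from the earlier primary screen, cut at about 5.5% in these data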;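 also: 0% = DMSO only wells and 100% = 3 µM Δ7-dafachronic acid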
hgDAF12 ag = H. glycines DAF-12 receptor agonists, confirmation, cell-based, luminescence, HEK293, GAL4-LBD fusion; shares compounds with hgDAF12 agonist; HEK293 GAL4-hgDAF12 luciferase reporter, agonist mode; percent of butyrate response; activation, % at 6.8 µM; 80% of 3,300 active; AID 743050, 2013;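 active = mean activation over triplicate wells above the hit cutoff derived from the earlier primary screen, cut at about 11% in these data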;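 also: 0% = DMSO low control and 100% = 2 mM sodium butyrate high control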
LXRb DAF12 ctr = LXR agonists, Gal4 luciferase reporter, confirmation, counter-screen for hgDAF-12 agonist project, cell-based, luminescence, HEK293, H. glycines campaign. 24 h. AID 743051, 2013. activation, % at 6.8 µM. 3,300 tested, under 10 active. shares compounds with hgDAF12 agonist;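 active = mean activation of the triplicate above a set limit carried over from the primary screen, none filed active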
The depositor's hits bear a star.

How did O=c1oc(-c2ccccc2)nc2sc3c(c12)CCCC3 do in these assays?
DAX1 inh-1: 0.6; ssDAF-12 act: -0.3; hgDAF12 agonist: -0.3; DAX1 inh-2: -0.4; hcDAF12 agonist: 1.9

How did Cc1ccc(-c2csc(NC(=O)/C=C/c3ccco3)c2C(=O)O)cc1 do in these assays?
DAX1 inh-1: 1.1; ssDAF-12 act: 0.0; hgDAF12 agonist: 13.8*; DAX1 inh-2: 2.7; hcDAF12 agonist: 11.4*; LXR ag: 0.9; hcDAF12 ag: 6.0*; hgDAF12 ag: 11.2*; LXRb DAF12 ctr: 0.6

How did O=C(Nc1nc2ccccc2[nH]1)c1ccccc1 do in these assays?
DAX1 inh-1: -0.9; ssDAF-12 act: 1.4*; hgDAF12 agonist: 13.6*; DAX1 inh-2: 2.2; hcDAF12 agonist: 13.1*; LXR ag: 1.3; hcDAF12 ag: 13.6*; hgDAF12 ag: 14.1*; LXRb DAF12 ctr: 0.9

How did CN1CCCCC(NC(=O)COCc2ccccc2)C1=O (stereo not drawn) do in these assays?
ssDAF-12 act: -1.3; hgDAF12 agonist: 1.2; DAX1 inh-2: -0.3; hcDAF12 agonist: -0.8

Results for COc1ccc(C(=O)N=c2nc3ccccn3s2)cc1 ?
DAX1 inh-1: -0.9; ssDAF-12 act: 1.3*; hgDAF12 agonist: 17.2*; DAX1 inh-2: 3.1; hcDAF12 agonist: 13.8*; LXR ag: 1.3; hcDAF12 ag: 6.0*; hgDAF12 ag: 11.0*; LXRb DAF12 ctr: 0.7

How did COC(=O)CSc1nc2cc(OC)ccc2cc1C#N do in these assays?
DAX1 inh-1: 4.3*; ssDAF-12 act: -0.4; hgDAF12 agonist: 15.2*; DAX1 inh-2: 3.8*; hcDAF12 agonist: 8.2*; LXR ag: 1.5; hcDAF12 ag: 7.8*; hgDAF12 ag: 23.1*; LXRb DAF12 ctr: 0.9

How did Oc1[nH]c2ccccc2c1C=Nc1ccccc1 do in these assays?
DAX1 inh-1: 12.8*; ssDAF-12 act: 1.6*; hgDAF12 agonist: 21.0*; DAX1 inh-2: 2.8; hcDAF12 agonist: 8.3*; LXR ag: 1.1; hcDAF12 ag: 8.9*; hgDAF12 ag: 24.1*; LXRb DAF12 ctr: 0.8

How did Cc1oc(C(=O)O)cc1COc1cccc2ccccc12 do in these assays?
DAX1 inh-1: 3.6; ssDAF-12 act: -0.7; hgDAF12 agonist: 0.1; DAX1 inh-2: 0.3; hcDAF12 agonist: 1.3

How did Cc1cc(C)cc(N(CC(=O)NC2CCC(C)CC2)S(=O)(=O)c2ccc([N+](=O)[O-])cc2)c1 (stereo not drawn) do in these assays?
ssDAF-12 act: -1.0; hgDAF12 agonist: 0.7; DAX1 inh-2: 0.1; hcDAF12 agonist: -1.1

Results for N#CCC[C@@H]1CC[C@]2(CCCN(C(=O)c3ccno3)C2)O1 ?
ssDAF-12 act: -1.6; hgDAF12 agonist: 0.6; DAX1 inh-2: 0.6; hcDAF12 agonist: 0.1
